Source: PubChem
PrPC surface inh: inhibitors of human cell surface prion protein PrPC, primary screen, cell-based, TR-FRET; TR-FRET read-out; inhibition, % at 13.8 µM; hit rate 0.43% among 370,000; in the data active = inhibition above about 24%; also: 0% = median of the test wells and 100% = reference compound wells
FadD28 FP inh: inhibitors of FadD28 bisubstrate probe binding, primary screen, biochemical, fluorescence polarization, single point | Mycobacterium tuberculosis FadD28 fatty-acid-AMP ligase | inhibition, % at 12.5 µM | hit rate 0.22% among 360,000 | AID 588549, 2011; in the data active = inhibition above about 8.5%, passing the limit was not always enough
Vc quorum ag-1: inducers of Vibrio cholerae quorum light production without autoinducers, primary screen, BH1578 luxS cqsA deficient, single point; V. cholerae BH1578 lux reporter, luminescence, 6 h; activation, % at 18.7 µM; hit rate 0.16% among 350,000; in the data active = activation mostly above about 9.7%, no sharp cut-off
PrP 5UTR inh: inhibition of PrP 5' UTR reporter expression; cell-based PrP 5' UTR mRNA reporter, plate reader; inhibition, % (concentration not given with the values); hit rate 0.35% among 340,000; AID 488862, 2010; in the data active = inhibition above about 52%; also: 0 = median of the neutral control wells
PriA SSB inh: inhibitors of Klebsiella pneumoniae PriA binding to SSB C-terminal tail, primary screen, biochemical, AlphaScreen | PriA–SSB C-terminal tail interaction (Klebsiella pneumoniae) | AlphaScreen SSBct-PriA binding, biotinylated peptide | inhibition, % at 33 µM | hit rate 0.6% among 430,000 | AID 1272365, 2023; in the data active = inhibition mostly above about 37%, no sharp cut-off; inactive = mostly below about 20%;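 also: plate controls were negative control peptide for no effect and reference peptide for full effect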
Vc quorum ag-2: V. cholerae lux activation without autoinducers – BH1578 luxS cqsA deficient, cherry-pick, plate reader, dose response; shares compounds with Vc quorum ag-1; V. cholerae BH1578 lux reporter, luminescence, 6 h; activation, % at 50 µM; 620 tested, under 10 active; AID 602243, 2012; call rule not given here
* hit, by the source's call; i = inactive; nt = not tested or not shown. A selection: hits, their analogues and other compounds. The true share with any hit is near 1.4%.

SMILES	PrPC surface inh	FadD28 FP inh	Vc quorum ag-1	PrP 5UTR inh	PriA SSB inh	Vc quorum ag-2
Cc1ccc(S(=O)(=O)N2Cc3ccccc3CC2C(=O)Nc2ccc3c(c2)OCO3)cc1 (stereo unspecified)	-6.3	-3.9	3.2	-36.7	12.5	1.6
O=C(NCC(O)(c1ccccc1)C(F)(F)F)c1ccccc1C(F)(F)F (stereo unspecified)	nt	nt	nt	nt	1.0	nt
CC(C)Cn1c(CN2CCN(C)C(CCO)C2)nc2ccccc21 (stereo unspecified)	-14.9	0.5	72.0*	-61.5	-26.7	-0.1
c1ccc(-c2nc(-c3ccncc3)n[nH]2)nc1	6.0	0.4	-0.4	-6.2	27.6	nt
Cc1ccc(C=NNC(=O)c2ccccc2OCc2ccc(F)cc2)o1	nt	nt	nt	nt	1.4	nt
C[C@H](NCc1nc2c([nH]1)c(=O)n(C)c(=O)n2C)c1ccccc1	nt	nt	nt	nt	-18.0	nt
C=C(CCO)C1=CCN(S(=O)C(C)(C)C)[C@@H]1CCO (stereo partly specified)	-0.9	-1.6	-1.1	-16.9	-12.9	nt
O=C(Cc1csc(Nc2ccccc2)n1)NCc1ccccn1	nt	nt	nt	nt	11.0	nt
COc1ccccc1N1CCN(c2ncnc3sc(C(=O)Nc4cc(OC)c(OC)c(OC)c4)c(C)c23)CC1	nt	nt	nt	nt	-13.0	nt
CC(=O)Oc1ccc(-c2ccc(C(=O)O)cc2)cc1	2.9	0.0	25.0*	-24.6	7.1	-0.2
CCOc1ccccc1CNCCO	6.9	-2.0	-0.4	-8.2	-8.7	nt
Cc1cccc(NC(=O)c2c(O)c3ccccc3n(C)c2=O)c1	7.6	-1.4	70.3*	-56.6	-9.8	0.0
Cc1cc(C(=O)CSc2nnc(-c3ccco3)o2)c(C)n1CC1COc2ccccc2O1 (stereo unspecified)	-4.2	-0.9	18.4	-20.3	4.5	1.2
O=C(Oc1ccnc2cc(Cl)ccc12)N1CCCCCC1	1.3	-1.1	16.7*	-5.3	-20.0	1.3
CC(=O)[C@]1(O)Cc2c(O)c3c(c(O)c2[C@@H](O[C@H]2C[C@H](N)[C@H](O)[C@H](C)O2)C1)C(=O)c1ccccc1C3=O	nt	nt	nt	nt	42.0	nt
O=C(O)CCC1(CCC(=O)O)c2ccccc2-c2ccccc21	6.7	-0.5	i	-50.9	-5.6	nt
O=C(CC(NCCC1=CCCCC1)C(=O)O)Nc1ccc(Cl)c(Cl)c1 (stereo unspecified)	nt	nt	nt	nt	12.0	nt
O=C(Cn1cccc1C(=O)c1ccccc1)NCCN1CCCCCC1	-6.3	-1.1	12.5	4.2	14.6	-0.2
O=C(c1nnsc1S(=O)(=O)c1ccc(Cl)cc1)N1CCOCC1	13.5	-0.9	-1.0	6.1	-19.9	nt
CNC(=O)c1cc2cc(OC)ccc2n1CCN(Cc1ccccc1)Cc1ccccc1	-2.5	-3.5	25.0*	-54.6	-9.1	0.4
COC(=O)c1ccc(-c2nc3cc(Cl)c(N)cc3s2)cc1	-1.8	-4.7	25.0*	24.9	-6.8	0.0
Cc1nc2cc(-c3ccc(Cl)cc3)nn2c(C)c1CCC(=O)NC(C)c1ccc2c(c1)OCCO2 (stereo unspecified)	-1.0	-0.3	-0.2	40.2	-1.1	nt
O=C(Nc1nnc(C(F)(F)F)s1)C1COc2ccccc2O1 (stereo unspecified)	1.9	1.4	19.2	-25.3	-3.4	0.9
Cc1cc(N2CCC(C)CC2)nc2ccc(N3C(=O)CCC3=O)cc12	4.5	0.5	12.5	-27.3	-26.6	2.1
O=C(c1ccc(Cl)s1)N(CC(F)(F)F)C1CCOCC1	nt	nt	nt	nt	-8.0	nt
CCN(CC)c1ccc(Nc2nc(N3CCOCC3)c3ccccc3n2)cc1	20.5	-3.1	i	-13.9	87.5	nt
O=C(Oc1ccc2c(-c3cc4ccccc4oc3=O)cc(=O)oc2c1)c1ccco1	nt	nt	nt	nt	-11.0	nt
O=C(COC(=O)/C=C/c1ccccc1)NC1CCCC1	1.4	-0.9	528.9*	-15.4	-11.5	475.8
N#Cc1nc(-c2ccc(OCc3ccc(Cl)cc3)cc2)oc1NCc1cccnc1	3.4	-3.0	16.7*	-13.1	2.0	-0.2
O=S(=O)(Nc1ccc(-c2ccc3nncn3n2)cc1)c1ccc(Cl)s1	5.6	-3.8	160.2*	4.8	-12.0	-0.1
